# Bioassay records deposited in PubChem by Broad Institute.
# T cruzi growth-1 = T. cruzi intracellular proliferation inhibitors, primary screen, cell-based, beta-gal Tulahuen parasites, NIH3T3 host, luminescence | actives 5.9% (n = 77,000) | inhibition, % at 8.34 µM | T. cruzi beta-gal in NIH3T3, GalScreen luminescence, 90 h;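 active = mean inhibition above about 93%, with at least 55% of replicates each passing it, limit read from the data, passing the limit was not always enough; inconclusive = only one of those two conditions holds; inactive = neither condition holds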
# C diff HTS = C. difficile growth inhibitors, primary screen, HTS; Clostridium difficile clinical isolate growth, OD600, 24 h; stronger effect = lower value; growth activity, negative = inhibition, % at 16 µg/mL (by protocol); actives 0.25% (n = 86,000);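 active = mean growth activity at or below -80% and every replicate also at or below -80%; inconclusive = mean at or below -80% but some replicate above -80%; inactive = mean growth activity above -80%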;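 also: 0% = DMSO wells and -100% = levofloxacin 16 µg/mL wells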
# Pf Dd2 growth = P. falciparum Dd2 growth inhibitors, primary screen, SYBR Green fluorescence, single dose replicates; 72 h; stronger effect = lower value; activity change, % at 10 µM; actives 2.3% (n = 94,000); in the data active = activity change below about -80%; inconclusive = no clear call, values can overlap the other calls
# T cruzi growth-2 = T. cruzi intracellular proliferation inhibitors, confirmation, cell-based, NIH3T3 host, beta-gal parasite, luminescence, cherry-pick. AID 651739, 2012. shares compounds with T cruzi growth-1. inhibition, % at 8.35 µM. actives 72% (n = 5,600). T. cruzi beta-gal in NIH3T3, GalScreen luminescence, 90 h;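 active = mean replicate inhibition above about 95% and at least 55% of replicates individually reaching it, limit read from the data; inconclusive = only one of the two criteria is met; inactive = neither criterion is met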
# T cruzi growth-3 = inhibitors of intracellular T. cruzi replication, confirmation, NIH3T3 host cells, beta-gal parasites, cherry-pick, set 2; AID 651740, 2012; inhibition, % at 2.09 µM; actives 21% (n = 5,600); shares compounds with T cruzi growth-1; T. cruzi beta-gal in NIH3T3, GalScreen luminescence, 90 h;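 active = mean inhibition above about 95%, with at least 55% of replicates also reaching it, limit read from the data; inconclusive = meets just one of the two conditions; inactive = meets neither condition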;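 also: plate controls were neutral control median for no effect and positive control median for full effect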
# NIH3T3 tox = cytotoxicity in mouse NIH/3T3 fibroblasts, confirmation, cytotoxicity control for T. cruzi proliferation inhibitor project, cell-based, cherry-pick, single point. shares compounds with T cruzi growth-1. NIH/3T3 viability, CellTiter-Glo ATP luminescence, 90 h. cytotoxicity (signal decrease), % at 8.35 µM. actives 14% (n = 5,600);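 active = mean signal decrease across replicates above about 35% based on untreated-well scatter, with enough replicates individually passing, limit read from the data; inconclusive = no rule stated though some were filed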;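 also: 0% = median of neutral control wells and 100% = median of positive control wells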
# NIH3T3 tox 2 = NIH/3T3 fibroblast cytotoxicity, confirmation, cytotoxicity control, cell-based, cherry-pick, single point, set 2 | NIH/3T3 viability, CellTiter-Glo ATP luminescence, 90 h | shares compounds with T cruzi growth-1 | actives 56% (n = 5,600) | inhibition, % at 24.9 µM;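 active = mean loss of cell viability signal at or above a set limit, and enough replicates individually reaching it; inconclusive = meets only the mean limit or only the replicate share; inactive = meets neither condition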;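 also: 0% = median of neutral control wells and 100% = median of positive control wells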
# * hit, by the source's call; ? = inconclusive; nt = no result shown. Sampled rows, rich in hits. Any-hit rate of the full collection: about 6.7%.
SMILES,T cruzi growth-1,C diff HTS,Pf Dd2 growth,T cruzi growth-2,T cruzi growth-3,NIH3T3 tox,NIH3T3 tox 2
C[C@@H]1CCCCO[C@@H](CN(C)C(=O)c2ccccc2)[C@@H](C)CN([C@@H](C)CO)C(=O)c2cc(NC(=O)Nc3ccc(F)cc3)ccc2O1,40,9,-32,nt,nt,nt,nt
CCC(=O)N1CC[C@H]2[C@@H]1c1cc(-c3ccc(OC)cc3)ccc1N(C)[C@H]2CO,105*,14,14,108*,91,-15,-17
Cc1ccc(S(=O)(=O)N(C)C[C@@H]2Oc3c(NC(=O)Nc4cccc5ccccc45)cccc3C(=O)N([C@@H](C)CO)C[C@H]2C)cc1,110*,-11,-67,-8,-14,-9,-9
COc1ccc(S(=O)(=O)Nc2ccc3c(c2)C(=O)N([C@@H](C)CO)C[C@@H](C)[C@H](CN(C)C)OCCCC[C@@H](C)O3)cc1,11,-7,0,nt,nt,nt,nt
COc1cccc(NC(=O)N(C)C[C@H]2Oc3cc(C#Cc4ccncc4)ccc3S(=O)(=O)N([C@@H](C)CO)C[C@H]2C)c1,77,-3,-31,nt,nt,nt,nt
O=C(C[C@H]1C[C@H]2c3cc(NS(=O)(=O)c4ccc(F)cc4)ccc3O[C@H]2[C@H](CO)O1)NCC1CC1,-60,-1,-16,nt,nt,nt,nt
Cc1ccc(-c2cnc3c(c2)C(=O)N([C@H](C)CO)C[C@H](C)[C@H](CN(C)Cc2ccccc2F)O3)cc1,93,13,-28,nt,nt,nt,nt
C[C@@H]1CN([C@@H](C)CO)C(=O)c2cc(/C=C/c3ccccc3)cnc2O[C@@H]1CN(C)S(=O)(=O)c1ccccc1,37,5,-10,nt,nt,nt,nt
COc1ccc(S(=O)(=O)N(C)C[C@@H]2Oc3ccc(NS(=O)(=O)c4ccc(Cl)cc4)cc3C(=O)N([C@@H](C)CO)C[C@H]2C)cc1,-2,nt,-38,nt,nt,nt,nt
Cc1cccc(S(=O)(=O)N2CC[C@@H]3[C@H](CO)Nc4ccc(-c5ccccc5F)cc4[C@@H]32)c1,-8,4,5,nt,nt,nt,nt
Cc1noc(C)c1NC(=O)Nc1ccc2c(c1)CC(=O)N([C@@H](C)CO)C[C@@H](C)[C@@H](CN(C)CC1CC1)O2,-21,-5,-6,nt,nt,nt,nt
O=C(C[C@@H]1CC[C@@H]2[C@H](COC[C@H](O)CN2Cc2cccc(C(F)(F)F)c2)O1)NCCc1ccccc1,34,nt,-11,nt,nt,nt,nt
N#C[C@@H]1[C@@H](c2ccc(C3=CCCCC3)cc2)[C@@H](CO)N1C(=O)c1ccccn1,102*,7,-2,72,3,-7,5
C/C=C/c1ccc2c(c1)O[C@H](CN(C)C(=O)Nc1ccc(C(F)(F)F)cc1)[C@@H](C)CN([C@H](C)CO)S2(=O)=O,?,11,-19,102*,101*,36*,68*
C[C@@H]1CCCCO[C@H](CN(C)Cc2ccc3c(c2)OCO3)[C@H](C)CN([C@H](C)CO)C(=O)c2cc(NS(=O)(=O)c3ccccc3)ccc2O1,nt,nt,-76,nt,nt,nt,nt
Cc1cccc(-c2ccc([C@H]3[C@H](CO)N4CCCCN(S(=O)(=O)c5cccc(C)c5)C[C@@H]34)cc2)c1,98*,21,-26,91,101*,115*,106*
COc1ccc(C#Cc2cnc3c(c2)C(=O)N([C@H](C)CO)C[C@@H](C)[C@H](CN(C)C(C)=O)O3)cc1,?,-1,-16,32,8,14,33*
Cc1ccc(S(=O)(=O)N(C)C[C@@H]2OCCCC[C@@H](C)Oc3ccc(NS(=O)(=O)c4c(C)noc4C)cc3C(=O)N([C@@H](C)CO)C[C@H]2C)cc1,53,2,-38,nt,nt,nt,nt
CC=Cc1ccc2n(c1=O)C[C@H]1N[C@@H]2[C@@H](C(=O)NCc2ccc3c(c2)OCO3)[C@@H]1CO (mixture of isomers),-2,2,nt,nt,nt,nt,nt
COCC#Cc1ccc2c(c1)O[C@@H](CN(C)CC1CCCC1)[C@H](C)CN([C@H](C)CO)S2(=O)=O,110*,5,-65,98*,47,44*,104*
C[C@@H]1CN([C@H](C)CO)C(=O)Cc2cc(NC(=O)C3CCCCC3)ccc2O[C@@H]1CN(C)Cc1ccc(-c2ccccc2)cc1,47,-6,-17,nt,nt,nt,nt
C[C@@H]1CN([C@@H](C)CO)C(=O)c2cc(NC(=O)Nc3ccccc3)ccc2O[C@@H](C)CCCCO[C@H]1CN(C)C(=O)Nc1cccc2ccccc12,31,-2,-37,nt,nt,nt,nt
Cc1noc(C)c1S(=O)(=O)Nc1ccc2c(c1)CC(=O)N([C@@H](C)CO)C[C@H](C)[C@H](CN(C)Cc1ccncc1)O2,-40,-4,27,nt,nt,nt,nt
CCCN1[C@@H]2Cn3c(cccc3=O)[C@H]1[C@@H](C(=O)NC1Cc3ccccc3C1)[C@@H]2CO,68,-2,nt,nt,nt,nt,nt
CCCN(C)C[C@@H]1Oc2cc(C#Cc3ccccc3)ccc2S(=O)(=O)N([C@@H](C)CO)C[C@H]1C,26,-1,-44,nt,nt,nt,nt
SMILES,T cruzi growth-1,C diff HTS,Pf Dd2 growth,T cruzi growth-2,T cruzi growth-3,NIH3T3 tox,NIH3T3 tox 2
O=C([C@H]1[C@H](CO)[C@H]2Cn3c(ccc(-c4ccccc4)c3=O)[C@H]2N1Cc1cocn1)N1CCCCC1,11,4,7,nt,nt,nt,nt
Cc1ccc(S(=O)(=O)N[C@@H]2C=C[C@H](CC(=O)NCc3ccc(Cl)c(Cl)c3)O[C@H]2CO)cc1,73,4,1,nt,nt,nt,nt
C[C@H]1CCCCO[C@@H](CN(C)Cc2ccccc2)[C@@H](C)CN([C@@H](C)CO)C(=O)c2cc(NS(=O)(=O)c3ccc(Cl)cc3)ccc2O1,110*,1,-51,100*,55,12,103*
CN1c2ccc(C#Cc3cccnc3)cc2[C@@H]2[C@@H](CCN2S(=O)(=O)c2ccc(F)cc2)[C@H]1CO,85,-6,-70,nt,nt,nt,nt
C[C@H](CO)N1C[C@H](C)[C@H](CN(C)C(=O)Nc2ccccc2)OCCCC[C@H](C)Oc2ccc(NS(=O)(=O)c3cccs3)cc2C1=O,42,5,nt,nt,nt,nt,nt
C[C@H]1CN([C@@H](C)CO)S(=O)(=O)c2ccc(C#Cc3ccccc3)cc2O[C@H]1CN(C)C(=O)Nc1ccc2c(c1)OCO2,132*,1,-78,99*,93,4,13
C=CCN1CCCc2c(-c3ccc(OCCO)cc3)noc2-c2cc(OC)c(OC)cc2CC1,nt,0,nt,nt,nt,nt,nt
CS(=O)(=O)N1[C@@H](C#N)[C@@H](c2ccccc2)[C@@H]1CO,49,-9,25,nt,nt,nt,nt
COCC(=O)Nc1ccc2c(c1)OC[C@@H](C)N(CC1CC1)C[C@H](C)[C@@H](OC)CN(C)C2=O,-22,nt,-6,nt,nt,nt,nt
